From PubChem BioAssay
CF NFkB block = inhibitors of cystic fibrosis induced NF-kB; KKLEB NF-kB-GFP reporter, PAF-induced, GFP fluorescence overnight; inhibition, % at 5 µM; 360,000 compounds, 0.86% hits; AID 588850;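 active means at least 50% inhibition at 5 µM, scaled per plate between neutral and stimulator controls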;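 further: PAF is a Pseudomonas aeruginosa culture filtrate used as stimulus; plate controls were PAF-stimulated DMSO wells for no effect and unstimulated DMSO wells for full effect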
HIF-2a block = blocks HIF-2a reporter activity; inhibition, % at 18.8 µM; AID 624352; 360,000 compounds, 0.72% hits; 786-0 RCC cells HIF-2a reporter, luciferase luminescence, overnight;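 active means inhibition of the luminescence signal of 40% or more relative to plate controls, in a single-dose primary screen at 18.75 µM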
TROY NFkB inh = inhibitors of TROY-dependent NF-kB signaling; Q293 LMP1-TROYcd NF-kB luciferase reporter, 4 h; 360,000 compounds, 0.98% hits; inhibition, % at 10 µM;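 active means compounds whose plate-normalised and pattern-corrected inhibition of the luciferase reporter signal at the single screening dose is 50% or more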
Peg3 prom inh = Peg3 promoter activity inhibition; HeLa PEG-Prom luciferase reporter, luminescence, overnight; inhibition, % at 20 µM; 360,000 compounds, 1.7% hits;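 active means inhibition of at least 50% at 20 µM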
TWEAK-Fn14 inh = TWEAK-Fn14 signaling inhibition. TWEAK-stimulated Fn14 reporter cells, luciferase luminescence, 8 h. 360,000 compounds, 2% hits. AID 1159606. inhibition, % at 10 µM; in the data active means inhibition above about 50%
KKLEB tox = reduces viability of KKLEB cystic fibrosis airway cells. KKLEB CF airway cells viability, ATPlite luminescence, overnight; stronger effect = lower value; cells stimulated with P. aeruginosa culture filtrate. activity change (cytotoxicity), % at 5 µM. 360,000 compounds, 0.36% hits;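 active means corrected activity change at or below -50% at 5 µM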
Starred values were filed as active, the others as inactive. Most compounds without a hit are left out; they make up all but 4% or so of the library.

How did O=C(NCc1cccnc1)c1ccc(Cn2cc(C(F)(F)F)ccc2=O)cc1 do in these assays?
CF NFkB block: 9; HIF-2a block: 14; TROY NFkB inh: -11; Peg3 prom inh: 2; TWEAK-Fn14 inh: 11; KKLEB tox: -7

What do the screens show for `CCOc1ccc(NS(=O)(=O)c2cc(NC(=O)CCNC(=O)c3ccco3)ccc2OC)cc1`?
CF NFkB block: -4; HIF-2a block: 9; TROY NFkB inh: -4; Peg3 prom inh: 7; TWEAK-Fn14 inh: -1; KKLEB tox: -7

How did O=C1[C@@H]2[C@@H]3C[C@@H]([C@H]4ON=C(c5ccc(Cl)cc5)[C@@H]34)[C@@H]2C(=O)N1c1ccc2c(c1)OCO2 do in these assays?
CF NFkB block: 13; HIF-2a block: -3; TROY NFkB inh: -9; Peg3 prom inh: -8; TWEAK-Fn14 inh: 17; KKLEB tox: -11

Results for COc1ccc(-c2csc(N3CCN(c4cc(C)nc5ccccc45)CC3)n2)cc1OC ?
CF NFkB block: 24; HIF-2a block: 5; TROY NFkB inh: 42; Peg3 prom inh: 100*; TWEAK-Fn14 inh: 52*; KKLEB tox: -17

What do the screens show for `CN1CN=C(NS(=O)(=O)c2ccc([N+](=O)[O-])cc2)NC1`?
CF NFkB block: -19; HIF-2a block: -2; TROY NFkB inh: 2; Peg3 prom inh: -6; TWEAK-Fn14 inh: 55*; KKLEB tox: 2

Results for Cc1cnc(C)c(Nc2nc(C(N)Cc3ccccc3)cs2)n1 (configuration not stated) ?
CF NFkB block: -25; HIF-2a block: 1; TROY NFkB inh: -9; Peg3 prom inh: -4; TWEAK-Fn14 inh: -3; KKLEB tox: 4

How did CC1CN(c2nc(-c3ccc(Br)cc3)nnc2-c2ccccc2)CC(C)N1 (configuration not stated) do in these assays?
CF NFkB block: 14; HIF-2a block: -60; TROY NFkB inh: -40; Peg3 prom inh: 62*; TWEAK-Fn14 inh: -4; KKLEB tox: -10

What do the screens show for `CC(=O)Nc1cccc(C(=O)/C=C/c2ccc(C)cc2)c1`?
CF NFkB block: 36; HIF-2a block: -18; TROY NFkB inh: -3; Peg3 prom inh: 97*; TWEAK-Fn14 inh: 71*; KKLEB tox: -8

What do the screens show for `CCOC(=O)NNC(=O)CCn1c2c(c3ccccc31)CCCC2`?
CF NFkB block: 62*; HIF-2a block: 24; TROY NFkB inh: 47; Peg3 prom inh: 10; TWEAK-Fn14 inh: 59*; KKLEB tox: -2

Results for COc1cc(NC(=O)c2ccc(-c3cccc([N+](=O)[O-])c3)o2)ccc1NC(=O)C(C)C ?
CF NFkB block: -72; HIF-2a block: -2; TROY NFkB inh: -2; Peg3 prom inh: 78*; TWEAK-Fn14 inh: -18; KKLEB tox: 7

How did CC(C)n1nnnc1C1c2ccccc2C(=O)N1Cc1cccc(F)c1 (configuration not stated) do in these assays?
HIF-2a block: -4; TROY NFkB inh: 13; TWEAK-Fn14 inh: -8

How did COc1ccc([C@H]2CC(=O)C=C(c3ccc4c(c3)OCCO4)C2)cc1 do in these assays?
CF NFkB block: -4; HIF-2a block: -206; TROY NFkB inh: -66; Peg3 prom inh: -93; TWEAK-Fn14 inh: -16; KKLEB tox: 16

How did CC(C)[C@@H]1C=C(C(=O)O)O[C@H](OCCCCO)C1 do in these assays?
CF NFkB block: -2; HIF-2a block: 6; TROY NFkB inh: 7; Peg3 prom inh: 1; TWEAK-Fn14 inh: 7; KKLEB tox: -2

Results for Brc1ccc(/C=N/c2nc3ccccc3n2CCN2CCOCC2)cc1 ?
CF NFkB block: -28; HIF-2a block: 7; TROY NFkB inh: 21; Peg3 prom inh: -7; TWEAK-Fn14 inh: -11; KKLEB tox: 0

What do the screens show for `Cc1ccc2c(c1)/C(=N/O)CCS2`?
CF NFkB block: 3; HIF-2a block: 7; TROY NFkB inh: -12; Peg3 prom inh: 18; TWEAK-Fn14 inh: 65*; KKLEB tox: 1

How did N#CC(=C1C=CC(=NO)C(Cl)=C1)c1ccc(Cl)cc1 do in these assays?
CF NFkB block: 53*; HIF-2a block: -27; TROY NFkB inh: 27; Peg3 prom inh: 15; TWEAK-Fn14 inh: 64*; KKLEB tox: -2

How did CC(C)NC(=O)N(O)C1N(Cc2ccc3c(c2)OCO3)C(=S)SC1(C)C (configuration not stated) do in these assays?
CF NFkB block: -14; HIF-2a block: 8; TROY NFkB inh: -7; Peg3 prom inh: 4; TWEAK-Fn14 inh: 58*; KKLEB tox: 0

How did COc1ccc(-c2c([C@H]3[C@H]4C=CC[C@@H](C)[C@@H]4C(=O)N3Cc3ccccc3)ccc3ccccc23)cc1 do in these assays?
CF NFkB block: 38; HIF-2a block: 9; TROY NFkB inh: 16; Peg3 prom inh: 1; TWEAK-Fn14 inh: 0; KKLEB tox: -17

What do the screens show for `CCOc1ccc(CN2CCNC(=O)C2CC(=O)NCCN2CCOC2=O)cc1` (configuration not stated)?
CF NFkB block: 11; HIF-2a block: 6; TROY NFkB inh: 0; Peg3 prom inh: -2; TWEAK-Fn14 inh: 3; KKLEB tox: 3

Results for O=C(CSc1nnc(Cn2nnc3ccccc32)o1)N(Cc1ccc(F)cc1)c1ccccc1 ?
CF NFkB block: 15; HIF-2a block: 14; TROY NFkB inh: 43; Peg3 prom inh: 22; TWEAK-Fn14 inh: 56*; KKLEB tox: 2

How did C=C[C@]1(C)C=C2C(=O)[C@@]3(O)OC(=O)[C@@]4(CCCC(C)(C)[C@H]34)[C@@]2(O)CC1 do in these assays?
CF NFkB block: 88*; HIF-2a block: 97*; TROY NFkB inh: 27; Peg3 prom inh: 99*; TWEAK-Fn14 inh: 104*; KKLEB tox: -99*

Results for Cc1ccc(NC(=O)N(CCC(=O)O)Cc2ccccc2)cc1 ?
CF NFkB block: -1; HIF-2a block: 3; TROY NFkB inh: -2; Peg3 prom inh: 2; TWEAK-Fn14 inh: -2; KKLEB tox: 3

How did COc1ccc(C(=O)Nc2ccc(Cl)c(S(=O)(=O)Nc3ccccc3OC)c2)cc1 do in these assays?
CF NFkB block: 11; HIF-2a block: 1; TROY NFkB inh: 53*; Peg3 prom inh: 29; TWEAK-Fn14 inh: 81*; KKLEB tox: -9

Results for CC(C)C(=O)Nc1cccc(COc2ccc(CN(Cc3ccccc3)C(=O)OC(C)(C)C)cc2)c1 ?
CF NFkB block: 21; HIF-2a block: 1; TROY NFkB inh: 22; Peg3 prom inh: -9; TWEAK-Fn14 inh: 70*; KKLEB tox: -12

Results for COC(=O)c1ccc(N2CCC(c3cc(-c4ccc(OC)cc4)n[nH]3)CC2)c([N+](=O)[O-])c1 ?
CF NFkB block: 0; HIF-2a block: 27; TROY NFkB inh: 9; Peg3 prom inh: 9; TWEAK-Fn14 inh: 25; KKLEB tox: 6

Results for Oc1ccc(C=NNc2nc3ccccc3s2)c(O)c1 ?
CF NFkB block: -14; HIF-2a block: -259; TROY NFkB inh: 3; Peg3 prom inh: -93; TWEAK-Fn14 inh: 60*; KKLEB tox: 2
